Screening data from PubChem.
Cruzain inh Det = qHTS Assay for Promiscuous and Specific Inhibitors of Cruzain (with detergent); Cruzipain (Trypanosoma cruzi), P25779; purified cruzain, Z-FR-AMC fluorescence, 0.01% Triton; Potency, µM, for the others: max response, negative = inhibition, actives largely listed as inhibitors; 200,000 compounds, 0.43% hits;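 note: plate controls were neutral wells for no effect and buffer without enzyme for full effect; nearly all actives have a fitted effect of over 40% in size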
Target sequence (P25779 123-467 limits assumed): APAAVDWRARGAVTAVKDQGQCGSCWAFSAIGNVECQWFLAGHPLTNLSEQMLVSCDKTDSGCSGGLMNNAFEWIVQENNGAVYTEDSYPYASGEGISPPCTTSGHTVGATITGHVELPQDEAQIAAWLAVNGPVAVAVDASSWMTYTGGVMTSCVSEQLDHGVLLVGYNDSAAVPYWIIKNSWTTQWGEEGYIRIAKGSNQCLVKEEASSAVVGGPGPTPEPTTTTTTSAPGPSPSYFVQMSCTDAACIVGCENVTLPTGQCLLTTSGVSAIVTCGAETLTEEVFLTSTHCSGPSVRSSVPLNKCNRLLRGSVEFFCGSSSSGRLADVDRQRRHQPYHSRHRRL
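Compounds were screened in titration against cruzain (1.5 nM) with 0.01% Triton X-100 to counter colloidal aggregation. Activity was the AMC fluorescence increase over 60 s after adding 2 uM Z-FR-AMC at pH 5.5.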
Cruzain noTriton = qHTS Assay for Promiscuous and Specific Inhibitors of Cruzain (without detergent). Cruzipain (Trypanosoma cruzi), P25779. purified cruzain, Z-FR-AMC fluorescence, no detergent. Potency, µM, inactives show max response, negative = inhibition, usual class: inhibitors. 200,000 compounds, 2.3% hits. AID 1476, 2009;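 note: plate controls were enzyme without inhibitor for no effect and buffer without enzyme for full effect; nearly all actives have a fitted effect of over 40% in size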
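Detergent-free condition (0.00005% Triton X-100) in acetate buffer pH 5.5 with DTT. 1.5 nM enzyme and compound were pre-mixed 15 min, then 2 uM Z-FR-AMC substrate added; reaction progress from fluorescence change between first and third reads (60 s).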
The depositor's hits bear a star; u = inconclusive. In the library only some 2.5% were active in any assay of this set; here they are far more common. Calls come from the whole dose curve; as a rule, active = well fitted curve in the direction sought with a large enough effect; inconclusive = small, poorly fitted or top-dose-only effect, or another doubt; inactive = no such curve, though single readings can be large; an effect the other way counts as inactive or inconclusive. Potency is the fitted concentration of half-maximal effect.

SMILES | Cruzain inh Det | Cruzain noTriton
C=CCn1c(=O)c2ccc(C(=O)NCc3ccccc3)cc2n(Cc2ccccc2Cl)c1=O | 2% | 25µM*
N#C/C(C(=O)NCCc1ccccc1)=C1/N=C(NC(=O)c2cccs2)c2ccccc21 | -6% | 4µM*
O=C(CSc1nnc(-c2ccc(Cl)cc2)o1)N1CCN(c2ccccc2)CC1 | -7% | 16µM*
Clc1ccc(CN2CCC(CNc3ncnc4onc(-c5ccc(Cl)cc5)c34)CC2)cc1 | 1% | -6%
Cc1cc(C=C2C(=O)c3ccccc3C2=O)c(C)n1-c1ccccc1 | -4% | u
COc1ccccc1/C=C/c1nc(C#N)c(NCCc2ccccc2)o1 | -7% | 16µM*
COc1cc(CN(C(=O)c2ccccc2)c2ccccn2)cc(OC)c1OC | -1% | 0%
COC(=O)C1=C(C)Nc2nc(SCc3ccccc3)[nH]c(=O)c2C1c1cccs1 (stereo unspecified) | -1% | 25µM*
CN(C)Cc1ccc(C(C)(C)C)cc1-c1cc(C(C)(C)C)ccc1CN(C)C | 0% | -6%
O=C(c1cc2sccc2n1Cc1ccccc1)N1CCc2ccccc21 | -3% | u
O=C(CSc1nnnn1-c1ccccc1)Nc1ncc(Cc2ccccc2Cl)s1 | -1% | 11%
COC(=O)c1ccc(-c2nc3cc(N)ccc3o2)cc1 | -4% | 6%
Cc1nc(NC(=O)COC(=O)CCS(=O)(=O)c2ccccc2Cl)c(Cl)cc1Cl | 22µM* | -26%
NCCCCCCNS(=O)(=O)c1ccc2c(Cl)cccc2c1 | -2% | 0%
Cc1ccc(C(=O)NCC(=O)OCC(=O)Nc2ncc(C(F)(F)F)cc2Cl)cc1 | 7.1µM* | 6.3µM*
CCOC(=O)c1c(-c2ccccc2)oc2ccc(OCc3ccc(C)cc3)cc12 | -1% | 10%
N#C/C(=C\c1ccc(-c2ccccc2Cl)o1)C(=O)Nc1nc2ccccc2s1 | -5% | u
COc1ccc(NS(=O)(=O)c2ccc(NC(=S)NC(=O)/C=C/c3ccccc3)cc2)nn1 | -13% | 32µM*
CCC1CN(C(=O)Nc2cc(C)cc(C)c2)c2ccccc2O1 (stereo unspecified) | -8% | 24%
CC(Oc1ccc(F)cc1)C(=O)Nc1nc(-c2ccc(F)cc2)ns1 (stereo unspecified) | -7% | -3%
Cc1ccc(CNC(=O)c2ccc(CS(=O)(=O)c3ccccc3C)o2)cc1 | -2% | -2%
CC(C)OC(=O)c1c(NC(=O)c2cnn3c2NC(c2ccccc2)CC3C(F)(F)F)sc2c1CCCC2 (stereo unspecified) | 3% | u
Cc1ccc(CCNC(=O)c2ccc(CS(=O)(=O)c3ccc(Cl)cc3)o2)cc1 | -3% | 10%
O=C(Nc1nc(=O)c2ccccc2s1)c1ccc(F)cc1 | 1% | u
O=C(/C=C/c1ccco1)NC(=S)Nc1nc(-c2ccc(Cl)cc2)cs1 | -2% | 5µM*
SMILES | Cruzain inh Det | Cruzain noTriton
CCOC(=O)c1cccc(NC(=O)/C=C/c2ccc3c(c2)OCO3)c1 | -8% | -11%
Cc1ccccc1CN1c2ccccc2-c2nc(SCC(=O)c3ccc(Cl)cc3)ncc2S1(=O)=O | 1% | -15%
O=C(N/N=C/c1cc2ccccc2nc1Cl)/C(=C/c1cccs1)NC(=O)c1ccccc1 | -7% | 25µM*
Cc1cccc(C(=O)NC(NC(=S)Nc2ccc(S(N)(=O)=O)cc2)C(Cl)(Cl)Cl)c1 (stereo unspecified) | 13µM* | 25µM*
Cc1ccc(S(=O)(=O)NCC(=O)OCN2C(=O)c3ccccc3C2=O)cc1 | 22µM* | 25µM*
CCOc1ccc(NCc2nc3ccccc3n2CCOc2ccc(C)cc2)cc1 | -9% | -9%
COc1cccc(NC(=O)CCc2nnc3n(CC(C)C)c(=O)c4ccccc4n23)c1 | 1% | -3%
COc1cccc(NC(=O)CSC2=Nc3ccccc3N=C(c3ccc(F)cc3)C2)c1 | -5% | -5%
O=C1C2C3C=CC(C4CC34)C2C(=O)N1/N=C/c1ccc([N+](=O)[O-])s1 (stereo unspecified) | -2% | -1%
O=C(CCN1C(=O)/C(=C\c2ccccc2Cl)SC1=S)N1CCN(c2ccccc2)CC1 | -2% | 16µM*
CN(C)c1ccc(CNC(=O)c2ccc(Cn3c(=O)c4cccn4c4cccnc43)cc2)cc1 | -1% | -5%
Cc1ccc(CNC(=O)CN2C(=O)CCc3cc(S(=O)(=O)N4CCCCC4)ccc32)cc1 | -2% | 1%
Nc1ccc2c(c1)C(=O)c1ccccc1C2=O | 1% | -19%
COc1ccc(-c2nnc3n2N=C(c2ccccc2)CS3)cc1OC | -7% | 26%
CCC(=O)NCCc1nc2ccccc2[nH]1 | 1% | 1%
COc1ccc(-c2nc(SCC(=O)NCCc3ccc(OC)c(OC)c3)n[nH]2)cc1 | 0% | 4%
CCCCOc1ccc(N2C(=O)CC(N(O)c3ccccc3)C2=O)cc1 (stereo unspecified) | 2% | 20µM*
CCc1ccccc1NC(=O)c1ccc2c(c1)nnn2C1CCCC1 | -5% | -27%
O=C(Nc1ccc(Br)cc1)C1CCN(c2ncccn2)CC1 | -1% | -14%
COc1ccc(-c2cc3nc(-c4ccc(Br)cc4)cc(C(F)(F)F)n3n2)cc1 | 0% | -5%
O=C(N/N=C/c1ccc(-c2cccc(C(F)(F)F)c2)o1)c1ccccc1O | -6% | 10µM*
O=C(Nc1ccc(F)cc1)c1sc2cc(C(F)(F)F)cnc2c1-c1cccs1 | 0% | 25µM*
Cc1ccccc1Nc1c(-c2ccc(Br)cc2O)nc2sccn12 | -4% | 20µM*
CC1CCc2c(sc(NC(=O)c3ccc(-c4ccccc4[N+](=O)[O-])o3)c2C#N)C1 (stereo unspecified) | 4% | 10µM*
O=C(O)c1cc2c(s1)-c1ccccc1OC2 | u | 25µM*
SMILES | Cruzain inh Det | Cruzain noTriton
CC(CNC(=O)Cn1ccc2cc(S(=O)(=O)N3CCCCCC3)ccc21)c1ccccc1 (stereo unspecified) | -5% | 6%
O=C(Nc1ccc(-c2noc(-c3ccccc3F)n2)cc1)c1cccs1 | 1% | 20µM*
O=C(COC(=O)/C=C/c1cccs1)Nc1nc(-c2ccccc2)cs1 | -5% | u
CCCn1c(CNC(=O)c2cccs2)nc2ccccc21 | -1% | 7%
O=C(c1ccco1)c1cc2c(ccc3ccccc32)oc1=O | 4% | -4%
COCCn1c(=NC(=O)c2sc3ccccc3c2Cl)sc2cc(S(N)(=O)=O)ccc21 | -15% | 6%
O=C(COC(=O)/C=C/c1ccc2c(c1)OCO2)Nc1ccc(S(=O)(=O)N2CCCC2)cc1 | -9% | 32µM*
